Shown are actives, neighbours in structure and some others; about 19% of the full set was active somewhere.
HepG2 viability: HepG2 cytotoxicity, counter-screen for TGF-b inhibitors; HepG2 CAGA-GFP viability, ATP luminescence, 18 h; Potency, µM (top dose mostly 46.1 µM), without a hit: at the highest dose activity change, negative = cytotoxicity, usual class: cytotoxic; 410,000 compounds, 0.76% hits; note: potency is the fitted concentration of half-maximal effect
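HepG2 CAGA-GFP cells (1000/well, DMEM with 1% FBS) received compound, then TGF-beta at 500 pg/mL final, and were incubated 18 hours at 37 degrees C. Viability was read by CellTiter-Glo luminescence. Media-only wells were set as complete cell-killing and DMSO as no toxicity.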
DT40 TDP1 no CPT: qHTS for Inhibitors of human tyrosyl-DNA phosphodiesterase 1 (TDP1): qHTS in cells in absence of CPT; DT40 Tdp1-/- hTDP1 cells, no CPT, ATP luminescence, 48 h; Potency, µM (top dose mostly 46.2 µM), for inactives: top-dose activity change, negative = growth inhibition, usual class: inhibitors; 420,000 compounds, 15% hits; AID 686978, 2013; note: potency is the fitted concentration of half-maximal effect; % is set by controls: 0 for no effect and ±100 for the full control effect; nearly all actives have a fitted effect of over 55% in size
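A cellular qHTS used chicken DT40 cells lacking endogenous Tdp1 but carrying stably transfected human TDP1. Compounds were applied without camptothecin, and cell growth kinetics were judged by ATP-dependent luminescence after ≥48 hr.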
TGFb inhibitor: blocks TGF-b signaling; HepG2 CAGA-GFP TGF-b/SMAD3 reporter, GFP fluorescence, 18 h; TGF-beta stimulated, 500 pg/mL final; Potency, µM (doses to about 46.1 µM), for the others: top-dose activity, negative = inhibition, most hits filed as inhibitors; 410,000 compounds, 1.2% hits; note: potency is the fitted concentration of half-maximal effect; % is set by controls: 0 for no effect and ±100 for the full control effect; nearly all actives have a fitted effect of over 65% in size
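HEPG2 CAGA-GFP cells (1000/well, DMEM with 1% FBS) were pre-incubated 2 h at 37 degrees C, given compound by pin tool, then stimulated with TGF-beta at 500 pg/mL final for 18 h before per-cell GFP fluorescence imaging.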
ASM inhibitor: blocks human secretory acid sphingomyelinase. P17405. placental ASM, HMU-PC fluorogenic substrate, 60 min. Potency, µM (titrated, usually from 57.5 µM), for inactives: at the top dose activity change, negative = inhibition, usual class: inhibitors. 340,000 compounds, 0.006% hits. AID 504937; note: potency is the fitted concentration of half-maximal effect
Target sequence (P17405 47-631 limits assumed): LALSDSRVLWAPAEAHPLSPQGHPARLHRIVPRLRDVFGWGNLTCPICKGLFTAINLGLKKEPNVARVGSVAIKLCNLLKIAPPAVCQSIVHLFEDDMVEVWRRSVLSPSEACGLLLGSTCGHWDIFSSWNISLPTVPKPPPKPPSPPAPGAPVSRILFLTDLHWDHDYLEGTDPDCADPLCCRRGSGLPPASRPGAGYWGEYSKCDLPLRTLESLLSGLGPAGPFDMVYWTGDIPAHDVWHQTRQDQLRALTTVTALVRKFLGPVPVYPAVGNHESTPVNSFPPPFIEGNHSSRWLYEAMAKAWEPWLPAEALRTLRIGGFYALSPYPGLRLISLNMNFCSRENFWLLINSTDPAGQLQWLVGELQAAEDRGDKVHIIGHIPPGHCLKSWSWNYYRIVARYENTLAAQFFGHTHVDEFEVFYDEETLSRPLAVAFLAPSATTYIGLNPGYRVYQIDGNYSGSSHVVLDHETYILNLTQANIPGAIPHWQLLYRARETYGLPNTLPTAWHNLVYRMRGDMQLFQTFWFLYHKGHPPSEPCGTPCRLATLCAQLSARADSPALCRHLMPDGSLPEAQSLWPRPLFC
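Steps: dispense placental human ASM, pin compound, wait 10 min at room temperature, add HMU-PC0 substrate at 9 uM final, incubate 60 min at 37 °C, add stop solution raising pH to 10, read fluorescence.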
IL-1B inflam inh: inhibitors of inflammasome signaling (IL-1 beta secretion); AID 743279; activity change, % at 57.5 µM; THP-1 LPS/ATP IL-1B secretion, AlphaLISA, 16 h; stronger effect = lower value; 360,000 compounds, 4.7% hits; in the data active = activity change below about -50%; inconclusive = mostly about -30% to -49%; note: % is set by controls: 0 for no effect and ±100 for the full control effect
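Secreted IL-1B measured by AlphaLISA bead assay after 16 h compound exposure of THP-1 cells; compounds (final up to 57.5 uM) added 1 h before LPS (250 ng/mL) and ATP (1.25 mM) stimulation; lower signal means less secretion.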
TDP1 cell CPT: growth inhibition of DT40 Tdp1-/-;hTDP1 cells with camptothecin (screen for TDP1 inhibitors); chicken DT40 Tdp1-/-;hTDP1 cells + 20 nM CPT, ATP luminescence, 48 h; Potency, µM (doses to about 46.2 µM), for inactives: top-dose activity change, negative = growth inhibition, actives largely listed as inhibitors; 420,000 compounds, 12% hits; note: potency is the fitted concentration of half-maximal effect; % is set by controls: 0 for no effect and ±100 for the full control effect; nearly all actives have a fitted effect of over 55% in size
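Chicken DT40 Tdp1-/- cells complemented with human TDP1, 400 cells/well, exposed to compounds plus 20 nM camptothecin for at least 48 h at 37 C; viability read as ATP content by CellTiter-Glo luminescence.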
* hit, by the source's call; i = inactive; ? = inconclusive; . = no result shown; [ ] = another dose, or the depositor's remark. Unless noted, calls come from the whole dose curve; as a rule, active = well fitted curve in the direction sought with a large enough effect; inconclusive = small, poorly fitted or top-dose-only effect, or another doubt; inactive = no such curve, though single readings can be large; an effect the other way counts as inactive or inconclusive.

SMILES	HepG2 viability	DT40 TDP1 no CPT	TGFb inhibitor	ASM inhibitor	IL-1B inflam inh	TDP1 cell CPT
Cc1nn(-c2ccc(Cl)cc2)c2nc(-c3cccnc3)cc(C(F)(F)F)c12	-2%	4%	-5%	.	.	15%
O=C(Nc1ccc(-c2cc(C(F)(F)F)nn2-c2ccccc2)cc1)c1cccc(F)c1	-56%	5.2µM*	.	.	.	?
COc1cccc(-c2ccc3ncnc(NCCNC(C)=O)c3c2)c1	.	?	.	.	.	15µM*
CC(C)(C)OC(=O)N1CCC(C(=O)Nc2cccc(C(=O)NCCCCc3ccccc3)c2)CC1	-11%	?	-4%	-3%	25	?
COc1ccc(C(=O)NCC(=O)OCc2nc(N)nc(Nc3ccccc3C)n2)cc1	2%	5%	1%	8%	-15	16%
COCC(=O)N1CCC(Oc2ccc(C(=O)N3CCN(C)C[C@@H]3C(C)C)cc2)CC1	-6%	-5%	-5%	0%	6	15%
Cc1cc(C)c(C(CC(=O)c2cccs2)C(C#N)C#N)c(C)c1 (configuration not stated)	13µM*	26µM*	18µM*	-4%	-105*	?
CCc1noc(C)c1C(=O)Nc1cc(Cl)ccc1N1CCCC1	-7%	18µM*	-14%	0%	7	?
CCN(CC)CCN(Cc1cc2ccc(C)cc2[nH]c1=O)C(=O)NC1CCCCC1	-25%	-9%	-11%	-1%	?	-5%
CCC1CCCCN1C(=O)Cn1c(=O)oc2cc(S(=O)(=O)N3CCCCC3)ccc21 (configuration not stated)	-19%	-26%	-21%	.	.	-26%
COc1ccc2sc(-c3ccccc3OC)c(-c3ccc(OCCN(C)C)cc3)c2c1	16µM*	21µM*	16µM*	?	?	16µM*
Cc1c(C(=O)N2CCCCCC2)c(S(=O)(=O)NCc2ccccc2)c(C)n1C	-12%	-17%	0%	.	.	0%
COc1cccc(C(=O)NCCSCc2ccccc2Cl)c1	-5%	?	1%	-8%	0	1%
CCN(C(=O)COC(=O)c1c2c(nc3ccccc13)CCC2)c1c(N)n(Cc2ccccc2)c(=O)[nH]c1=O	-1%	-21%	-5%	-1%	?	?
O=C(CCC(=O)N1CCOCC1)NCCc1ccccc1	17%	-4%	17%	1%	-7	-11%
CN(C)Cc1csc(NC(=O)Nc2cccc(C(F)(F)F)c2)n1	-54%	18µM*	-1%	.	-7	15µM*
COC(=O)C(=Cc1ccccc1[N+](=O)[O-])C(=O)OC	-41%	12µM*	?	-1%	-66*	8.2µM*
N#Cc1cccc(C(=O)C(=O)N2CCN(C(=O)OCc3ccccc3)CC2)c1	.	23µM*	.	.	-7	?
O=C1CN(C(=O)COC(=O)Cc2ccccc2F)c2ccccc2N1	-24%	-8%	-3%	0%	4	-1%
COc1ccc(NC(=O)c2ccc(S(=O)(=O)N3CCCCCC3)cc2)c(OC)c1	17%	13µM*	1%	1%	-11	-27%
O=C1CCN(Cc2ccccc2)S(=O)(=O)c2c(F)cc(F)cc21	2%	?	21%	-2%	-2	?
O=C(NCC1CCN(S(=O)(=O)c2ccccc2)CC1)Nc1ccc(F)cc1	-30%	?	-8%	0%	4	?
COc1ccc(/C=N/NC(=O)c2ccncc2)cc1COc1ccc(NC(C)=O)cc1	-17%	8.2µM*	-3%	2%	-9	5.8µM*
CCOc1ccc(NC(=S)NC(=O)c2cnn(CC)c2)c([N+](=O)[O-])c1	1%	7%	1%	-2%	16	-3%
CC1=C(c2ccc(C)c(C)c2)S(=O)(=O)N=C1N1CCC(C(=O)Nc2ccc(Cl)cc2)CC1	-32%	15µM*	-23%	.	.	16µM*
SMILES	HepG2 viability	DT40 TDP1 no CPT	TGFb inhibitor	ASM inhibitor	IL-1B inflam inh	TDP1 cell CPT
CC1(C)CC(=O)C=C(NCc2ccc(C(=O)O)cc2)C1	-30%	15%	-14%	-1%	-14	2%
COc1ccc(-c2nnc(Nc3nc4c(OC)cccc4s3)o2)c(OC)c1	-13%	4.1µM*	-19%	i	-3	4.6µM*
CCc1cc2c(cc3c(=O)n(CCCC(=O)NCc4cccc(Cl)c4)ncn32)s1	-3%	?	-1%	.	.	?
COc1ncccc1C(=O)N1CCC(n2nccc2NC(=O)CC(C)C)CC1	6%	-3%	-2%	1%	-22	-5%
CCn1cc(C(=O)NCC(C)C)c(=O)c2cc(F)c(N3CCN(C(=O)c4ccco4)CC3)cc21	4%	21µM*	23%	0%	1	?
CC(=O)c1sc(N/N=C\c2cccc(Br)c2)nc1C	-27%	?	-20%	67%	-66*	?
CCCCNC(=O)c1nn(-c2ccc(C)cc2)c(=O)c2c1c1ccccc1n2C	-18%	2.6µM*	-7%	.	.	8.2µM*
Cc1ccc(O)c(C(=O)/C=C/c2ccc3c(c2)OCCO3)c1	-40%	16µM*	?	-2%	-52*	16µM*
COc1ccc(CNC(C)C23CC4CC(CC(C4)C2)C3)c(OC)c1OC (configuration not stated)	-34%	15µM*	-10%	-1%	?	?
Cc1ccc([C@H]2C[C@@H](O)[C@H](n3cc(COC(=O)c4ccccc4)nn3)CN2Cc2cccs2)cc1	-9%	?	-11%	.	21	?
O=[N+]([O-])c1nn(-c2ccc3c(c2)OCCO3)n(O)c1=NC1CCN(Cc2ccccc2)CC1	-23%	?	-11%	-7%	5	10µM*
Cc1nnc(NC(=O)C2CCN(S(=O)(=O)c3ccc(Cl)cc3)CC2)s1	-3%	-1%	10%	4%	7	2%
CCn1c2ccc(C)cc2c2nnc(SCCN3CCOCC3)nc21	-3%	21µM*	0%	-1%	-64*	?
CC1(C)COC2(OC1)C(=O)N(CN1CCOCC1)c1ccccc12	7%	?	-5%	-3%	17	?
Cc1ccc(S(=O)(=O)N2CCN(C(=O)N3CCCCC3)CC2)c(C)c1	-23%	?	?	.	-12	?
